# Assay outcomes as filed in PubChem.
# Shown are actives, neighbours in structure and some others; about 3.1% of the full set was active somewhere.
# TDP1 block = blocks human tyrosyl-DNA phosphodiesterase 1; recombinant TDP1, AlphaScreen DNA substrate cleavage; Potency, µM (titrated, usually from 130 µM), for inactives: at the top dose activity change, negative = inhibition, usual class: inhibitors; 350,000 compounds, 0.28% hits; further: on the % scale 0 is the no-effect control and ±100 the full control effect; nearly all actives have a fitted effect of over 40% in size
#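 AlphaScreen read-out: signal falls as enzyme removes the 3' tyrosine-FITC from a 5'-biotinylated DNA oligo (15 nM, 5 min, RT). Enzyme was E. coli-made recombinant Tdp1 at 1 nM, exposed to compound for 15 min beforehand; beads 10 ug/ml, 10 min.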
# VDR inh = vitamin D3 receptor (human) inhibition | VDR-SRC2-3 peptide fluorescence polarization, 2 h | Potency, µM, inactives show max response, negative = inhibition, actives largely listed as inhibitors | 400,000 compounds, 0.93% hits | AID 504847; further: on the % scale 0 is the no-effect control and ±100 the full control effect
# Target sequence (P11473 whole entry, looked up): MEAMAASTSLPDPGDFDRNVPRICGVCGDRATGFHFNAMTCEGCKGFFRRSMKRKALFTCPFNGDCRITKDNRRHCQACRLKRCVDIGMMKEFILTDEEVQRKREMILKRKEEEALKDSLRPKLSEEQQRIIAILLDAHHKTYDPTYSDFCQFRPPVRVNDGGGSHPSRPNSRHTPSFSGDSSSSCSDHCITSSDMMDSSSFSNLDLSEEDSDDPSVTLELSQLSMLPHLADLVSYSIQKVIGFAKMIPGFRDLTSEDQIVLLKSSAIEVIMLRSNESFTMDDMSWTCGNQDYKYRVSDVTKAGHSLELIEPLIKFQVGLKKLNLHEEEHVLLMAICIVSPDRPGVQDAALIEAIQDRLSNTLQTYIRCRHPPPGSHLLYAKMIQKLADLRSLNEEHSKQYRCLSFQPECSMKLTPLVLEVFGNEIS
#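 Measured by FP: displacement of SRC2-3 coactivator peptide from VDR by library compounds, following a two-hour ambient incubation.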
# S-ASM inh = inhibitors of human secretory acid sphingomyelinase | 340,000 compounds, 0.006% hits | P17405 | placental ASM, HMU-PC fluorogenic substrate, 60 min | Potency, µM (titrated, usually from 57.5 µM), without a hit: top-dose activity change, negative = inhibition, usual class: inhibitors
#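 Human placenta-derived ASM enzyme was preincubated with compound for 10 minutes at room temperature, then given fluorogenic substrate HMU-PC0 (9 uM final) for 60 minutes at 37 °C; a pH 10 stop preceded fluorescence reading at Ex 386/Em 447 nm.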
# PLK1 PBD inh = blocks phosphopeptide binding to human PLK1 polo-box domain; P53350; Plk1 PBD binding of FITC phosphopeptide, fluorescence polarization; Potency, µM, for inactives: max response, negative = inhibition, most hits filed as inhibitors; 360,000 compounds, 2.8% hits; further: series mostly up to about 57 µM; on the % scale 0 is the no-effect control and ±100 the full control effect; nearly all actives have a fitted effect of over 65% in size
# Tb PFK inh-1 = blocks T. brucei phosphofructokinase; T. brucei PFK, ADP-Glo luminescence; Potency, µM (highest dose often 57.5 µM), for the others: top-dose activity, negative = inhibition, hits mostly inhibitors; 330,000 compounds, 0.17% hits; AID 485367;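 further: 0% = uninhibited 1x PFK enzyme wells and -100% = no-enzyme wells; nearly all actives have a fitted effect of over 60% in size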
#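 1.25 nM PFK with 0.5 mM F6P and 0.1 mM ATP in 0.1 M TEA pH 8.0, 5 mM MgCl2, incubated 45 min at room temperature; ADP measured by ADP-Glo luminescence; compounds titrated up to 57 uM.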
# Pin1 inh = inhibitors of human Pin1 | Q13526 | Pin1 FP peptide displacement, HiFluor488, 10 min | Potency, µM (titrated, usually from 115 µM), inactives show at the top dose activity, negative = inhibition, most hits filed as inhibitors | 390,000 compounds, 0.009% hits; active means well fitted inhibition curve with a large enough effect in the polarisation, with a control signal flat, not every such curve was filed as active; inconclusive means small, poorly fitted or top-dose-only effect, or effect the other way, or a change in a side signal; inactive means no such curve, though single readings can be large or run the other way; the % refers to the polarisation; further: on the % scale 0 is the no-effect control and ±100 the full control effect
# Target sequence (Q13526 whole entry, looked up): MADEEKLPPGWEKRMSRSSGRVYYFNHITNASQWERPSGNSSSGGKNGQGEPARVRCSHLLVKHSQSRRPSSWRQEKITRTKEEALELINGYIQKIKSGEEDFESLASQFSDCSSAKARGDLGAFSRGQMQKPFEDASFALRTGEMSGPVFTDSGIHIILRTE
# Tb PFK KinaseGlo = inhibits T. brucei PFK measured by ATP depletion; shares compounds with Tb PFK inh-1; Tb PFK enzyme, ATP depletion, Kinase-Glo Plus luminescence; Potency, µM (doses to about 57.5 µM), for inactives: top-dose inhibition; 1,100 compounds, 47% hits; AID 504636; calls by dose curve; further: nearly all actives have a fitted effect of over 60% in size
# Tb PFK inh-2 = validation of T. brucei phosphofructokinase inhibitors | Potency, µM (titrated, usually from 57.5 µM), for the others: at the highest dose activity change, negative = inhibition, usual class: inhibitors | shares compounds with Tb PFK inh-1 | AID 504637 | purified T. brucei PFK, ADP-Glo luminescence, 45 min | 1,100 compounds, 41% hits;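 further: plate controls were full PFK enzyme control for no effect and no enzyme control for full effect; nearly all actives have a fitted effect of over 60% in size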
# * hit, by the source's call; ? = inconclusive; nt = no result given; ! = repeats disagree; [ ] = remark or other dose. Unless noted, the call rests on the fitted dose curve; in most records, active means well fitted curve in the direction sought with a large enough effect; inconclusive means small, poorly fitted or top-dose-only effect, or another doubt; inactive means no such curve, though single readings can be large; an effect the other way counts as inactive or inconclusive. Potency means the concentration at half of the fitted maximal effect.
SMILES,TDP1 block,VDR inh,S-ASM inh,PLK1 PBD inh,Tb PFK inh-1,Pin1 inh,Tb PFK KinaseGlo,Tb PFK inh-2
O=[N+]([O-])c1ccc(N2CCN(C(=S)c3cccc([N+](=O)[O-])c3)CC2)cc1,2%,?,-5%,2.4µM*,19µM*,5%,9.5µM*,24µM*
O=C1c2c([N+](=O)[O-])cc([N+](=O)[O-])cc2S(=O)N1Cc1ccccc1 (centres undefined),10%,?,3%,38µM*,27µM*,-11%,6%,-5%
CC(=O)Nc1ccc(SCC(=O)c2ccc(Br)s2)cc1,9%,?,-3%,4.7µM*,24µM*,-4%,?,-24%
O=C(Nc1ccc(Cl)c(Cl)c1)N1CCSC1c1ccco1 (centres undefined),9%,-9%,-8%,-4%,13µM*,23%,12%,-11%
COC(=O)c1ccc(C(C(=O)NC2CCCCC2)N(CCN2CCOCC2)C(=O)Cc2cccs2)cc1 (centres undefined),3%,15%,5%,-11%,7%,4%,nt,nt
O=C(O)CCN1C(=O)c2ccc(NC(=O)Cc3ccc(Cl)cc3)cc2C1=O,nt,0%,20%,5%,19µM*,-6%,?,27µM*
O=[N+]([O-])c1ccc(NC(=S)NCc2ccc(F)cc2)cc1,6%,13%,-14%,-30%,?,?,19µM*,?
O=C(Cc1ccc(Br)cc1)Nc1ccc(S(=O)(=O)Nc2ncccn2)cc1,4%,-23%,-2%,-15%,24µM*,-1%,21µM*,21µM*
O=S(=O)(Nc1cc(S(=O)(=O)N2CCOCC2)ccc1O)c1ccc2c(c1)OCCCO2,5%,25µM*,0%,4.7µM*,?,-4%,12µM*,15µM*
CCOc1ccc(-c2nc(CSCC(=O)NCCc3ccc(OCC)c(OCC)c3)c(C)o2)cc1,4%,11%,nt,nt,nt,?,nt,nt
CCN(C(=O)CN1CC=C(c2ccccc2)CC1)c1c(N)n(Cc2ccccc2)c(=O)[nH]c1=O,0%,-14%,112%,-21%,-3%,38%,nt,nt
C=C(CC1(CNP(=O)(c2ccccc2)c2ccccc2)CC1)c1ccccc1,6%,nt,nt,nt,nt,nt,nt,nt
C=CCN1CC[C@]23c4c5ccc(O)c4O[C@@H]2/C(=N/N=C2\CC[C@@]4(O)C6Cc7ccc(O)c8c7[C@@]4(CCN6CC=C)[C@@H]2O8)CC[C@@]3(O)C1C5,10%[56.1 µM],1%,nt,nt,nt,nt,nt,nt
CCOC(=O)c1cn(Cc2cccc(Cl)c2)nn1,3%,-13%,0%,0%,?,-3%,27µM*,?
O=C(Cc1ccc(Cl)cc1)Nc1ccc(S(=O)(=O)Nc2ncccn2)cc1,6%,-19%,5%,-10%,21µM*,13%,11µM*,19µM*
S=c1[nH]nc(-c2cccnc2)n1/N=C/C=C/c1ccco1,40µM*,-9%,2%,-3%,30µM*,?,6µM*,?
C[C@]12CCC3C(CC[C@H]4C[C@@H](O)CC[C@]34C)[C@H]1CC[C@H]2O (some centres undefined),0%,-10%,-1%,-3%,5%,5%,nt,nt
Cc1nc2ccccc2c(=O)n1-c1ccc(-c2ccccc2)cc1,nt,2%,6%,2%,17%,4%,nt,nt
CCOC(=O)N1CC(C)N(/[N+]([O-])=N/Oc2ccc([N+](=O)[O-])cc2[N+](=O)[O-])CC1C (centres undefined),11%,?,nt,nt,nt,-10%,nt,nt
CNC(=S)N1CCN(c2ccc(Cl)c(Cl)c2)CC1,5%,0%,-5%,-5%,27µM*,-2%,13µM*,27µM*
CC(=O)CSc1nnc(Cc2ccc([N+](=O)[O-])cc2)o1,5%,-8%,0%,-2%,?,1%,?,-25%
O=C(NC(=S)Nc1ccccc1C(=O)O)c1ccc2ccccc2c1,-3%,-26%,12%,?,?,-4%,-24%,?
CC(C)N(C(=O)CSc1nnc(CNc2ccc(F)cc2)o1)C(C)C,-2%,-5%,-2%,-2%,17µM*,?,?,?
CC(=O)O[C@H]1C(=O)[C@@]2(C)C([C@H](OC(=O)c3ccccc3)[C@]3(O)C[C@H](OC(=O)[C@H](O)[C@@H](NC(=O)c4ccccc4)c4ccccc4)C(C)=C1C3(C)C)[C@]1(OC(C)=O)CO[C@@H]1C[C@@H]2OC(=O)[C@H](C)NC(=O)c1ccc(-c2c3ccc(=O)cc-3oc3cc(O)ccc23)c(C(=O)O)c1 (some centres undefined),26%[21 µM],-14%,nt,nt,nt,nt,nt,nt
O=C(NCc1cccc(Cl)c1)c1ccc(N2CC3CC(C2)c2cccc(=O)n2C3)c(NC(=O)c2cccnc2)c1 (centres undefined),8%,-2%,2%,-3%,?,-3%,?,?
SMILES,TDP1 block,VDR inh,S-ASM inh,PLK1 PBD inh,Tb PFK inh-1,Pin1 inh,Tb PFK KinaseGlo,Tb PFK inh-2
Clc1cccc(CN2C3=NCCCN3c3ccccc32)c1,nt,-4%,-1%,1%,?,-3%,?,?
O=C(Cc1ccc(Cl)c(Cl)c1)Nc1cccc2ncccc12,3%,-10%,4%,-4%,11µM*,7%,11µM*,11µM*
COC(C)C(O)(C(=O)OC1=CCN2CC[C@H](O)[C@H]12)C(C)C (some centres undefined),-8%[56.1 µM],nt,nt,nt,nt,nt,nt,nt
O=C1/C(=C/c2cccnc2)N2CCC1CC2,0%,3%,3%,-3%,-2%,-4%,nt,nt
O=c1ccc2c(-c3ccccc3)c3ccc(O)cc3oc-2c1,nt,?,19%,?,12µM*,?,13%,-10%
O=C(OCc1cccc([N+](=O)[O-])c1)c1ccc[nH]c1=O,8%,6%,2%,-11%,7.6µM*,2%,8.5µM*,6.7µM*
CC(=O)NNc1ccccc1,10%,nt,nt,nt,nt,nt,nt,nt
CC1CN(c2ccc([N+](=O)[O-])cc2Cl)CCN1 (centres undefined),-2%,-16%,-4%,-4%,9.5µM*,4%,27µM*,30µM*
O=C(Cc1ccc(Br)cc1)Nc1ccc(S(=O)(=O)N2CCCC2)cc1,1%,nt,nt,nt,19µM*,nt,11µM*,21µM*
